Activity calls are given as the source filed them. How the source made its calls: active means hit-call score of the fitted dose curve at least 0.9, where 1 is the maximum; inactive means score below 0.9.
Read-out: Tumor necrosis factor receptor superfamily member 6 (Homo sapiens) (UniProt P25445)
Experiment: LTEA_HepaRG_FAS: Life Technologies and Expression Analysis (LTEA) Assay for Fas cell surface death receptor (FAS) using HepaRG (AID 2283447)
Conditions: mRNA level, 48 h; actives raise or lower the signal
Outline: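 Differentiated human HepaRG cells, pre-cultured 48 h, were exposed in duplicate for 48 h to 8-point half-log concentrations (top 100 uM, 0.5% DMSO) in serum-free induction medium; FAS mRNA measured by qRT-PCR, normalized to ACTB/GAPDH/POLR2A, bidirectional fit versus DMSO.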

| Compound | outcome | AC50 |
| --- | --- | --- |
| CCCCOC(=O)c1ccccc1C(=O)OCCCC | inactive |  |
| COC(=O)N(OC)c1ccccc1COc1ccn(-c2ccc(Cl)cc2)n1 |  | 78.3 µM (active) |
| O=C(Nc1ccccc1)Nc1ccnc(Cl)c1 | inactive |  |
| CN(C)C(=S)SSC(=S)N(C)C | inactive |  |
| CS/C(C)=N/OC(=O)N(C)SN(C)C(=O)O/N=C(\C)SC | inactive |  |
| CC(C)(C)c1ccc(CSc2cnn(C(C)(C)C)c(=O)c2Cl)cc1 |  | 1.9 µM (active) |
| COc1ccc(C(c2ccc(OC)cc2)C(Cl)(Cl)Cl)cc1 | inactive |  |
| N#Cc1cc(Br)c(O)c(Br)c1 | inactive |  |
| CC(Oc1ccc(Cl)cc1Cl)C(=O)O (stereo unspecified) | inactive |  |
| COc1cnc(OC)n2nc(NS(=O)(=O)c3c(OCC(F)F)cccc3C(F)(F)F)nc12 | inactive |  |
| CCCCC(CC)COC(=O)c1ccccc1C(=O)OCC(CC)CCCC (stereo unspecified) | inactive |  |
| COC(=O)C=C(C)OP(=O)(OC)OC | inactive |  |
| C#CCOS(=O)OC1CCCCC1Oc1ccc(C(C)(C)C)cc1 (stereo unspecified) |  | 44.8 µM (active) |
| COC(=O)c1ccccc1C(=O)OC | inactive |  |
| O=C(O)COc1nc(Cl)c(Cl)cc1Cl | inactive |  |
| CCCCNC(=O)OCC#CI |  | 0.00316 µM (active) |
| N#Cc1nn(-c2c(Cl)cc(C(F)(F)F)cc2Cl)c(N)c1S(=O)C(F)(F)F (stereo unspecified) |  | 61.2 µM (active) |
| Cc1ccc(-c2c(Cl)nc(C#N)n2S(=O)(=O)N(C)C)cc1 | inactive |  |
| CCc1nn(C)c(C(=O)NCc2ccc(C(C)(C)C)cc2)c1Cl | inactive |  |
| OC(c1ccc(Cl)cc1)(c1cncnc1)c1ccccc1Cl (stereo unspecified) |  | 81 µM (active) |
| Fc1ccc(Oc2ccnc3cc(Cl)cc(Cl)c23)cc1 | inactive |  |
